Data on 90 molecules can be found in PubChem BioAssay AID1987 (The Scripps Research Institute Molecular Screening Center, 2009).

The whole screen tested about 320,000 compounds, of which about 560 (0.17%) were called active.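 The calls were made as follows: active = inhibition above the campaign's mean inhibition across all tested compounds plus 3 SD (cut at about 9.5% in these data); inactive = the rest.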 The sample as a whole holds a higher share of actives than the screen did.

Chain of Serine/threonine-protein phosphatase 5 (Homo sapiens) (P53041 whole entry, looked up): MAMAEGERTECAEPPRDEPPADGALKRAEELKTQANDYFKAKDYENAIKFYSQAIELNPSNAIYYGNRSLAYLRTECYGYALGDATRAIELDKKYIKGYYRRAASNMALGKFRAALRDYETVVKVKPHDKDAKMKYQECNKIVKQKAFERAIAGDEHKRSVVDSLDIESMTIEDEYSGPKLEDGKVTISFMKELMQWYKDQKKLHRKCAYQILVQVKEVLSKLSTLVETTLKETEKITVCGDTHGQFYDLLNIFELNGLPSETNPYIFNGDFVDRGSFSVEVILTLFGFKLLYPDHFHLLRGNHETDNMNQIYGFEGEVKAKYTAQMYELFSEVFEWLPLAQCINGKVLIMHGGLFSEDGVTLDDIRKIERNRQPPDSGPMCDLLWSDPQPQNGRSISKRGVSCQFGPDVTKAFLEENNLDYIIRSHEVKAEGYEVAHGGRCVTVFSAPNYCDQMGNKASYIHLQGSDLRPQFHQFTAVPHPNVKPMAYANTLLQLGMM

The assay has as its target Serine/threonine-protein phosphatase 5 (Homo sapiens) (UniProt P53041). The assay can be described thus: inhibition of human PP5 catalytic activity – biochemical, fluorescence, primary screen (AID 1987).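 Also: 0% = DMSO only and 100% = 100 µM cantharidin control.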 As to conditions: purified PP5c, OMFP substrate fluorescence; at 6.7 µM; stronger effect = higher value.
What is called inhibition is the change of the read-out against control, counted positive when it falls. As to `COc1ccc(CNc2c(CO)cnc3c2cnn3C)cc1`, the inhibition is 0.82% (inactive).
Consider `N#Cc1c(N2CCCCC2)nc(N)c2c(N)nc(SCC(=O)O)cc12`, for which the inhibition is 12.7% (active).
The same measure for `COc1cccc(CNC(=O)CCC2CCCN(C(=O)c3cc(C)[nH]n3)C2)c1` (stereo not given): -3.1% (inactive); for `CNC(=S)NNC(=O)c1oc2nc(-c3ccccc3)cc(-c3ccco3)c2c1N`: 15% (active).
The same measure for `COc1cc(C(=O)Nn2c(O)c(C3=c4ccccc4=NC3=O)sc2=S)ccc1O`: -1.88% (inactive); for `O=C(N=C1SC2CS(=O)(=O)CC2N1c1cc(Cl)ccc1Cl)C1CC1` (stereo not given): -1.21% (inactive); for `CCCCN(C(=O)c1ccc(OC(F)(F)F)cc1)c1c(N)n(CCC)c(=O)[nH]c1=O`: 2.07% (inactive).
For `Oc1c(C(c2ccccn2)N2CCOCC2)ccc2cccnc12` (stereo not given) the value was 11.2% (active); for `COc1cc(OC)cc(-c2cc3nc(C4CCN(C(=O)OC(C)(C)C)CC4)cc(=O)n3[nH]2)c1`, -0.26% (inactive).
`CC(C)Oc1ccc(C(CC(=O)N2CCOCC2)C(C)C)cc1` (stereo not given): the inhibition was 0.66% (inactive).
The same measure for `CCOc1cnc(-c2c(-c3ccccc3Cl)noc2C)o1`: 3.98% (inactive).
For `Cc1ccccc1C(=O)NCC(c1ccco1)N1CCc2ccccc21` (stereo not given) the value was -0.08% (inactive).
For `N#Cc1c(-c2ccccc2)cc(-c2ccccc2)nc1SCC(=O)O` the value was -0.23% (inactive); for `FC(F)(F)c1ccc2nnc(-c3c(Cl)cccc3Cl)n2c1`, -1.13% (inactive).
Take `O=C(O)c1ccc(S(=O)(=O)N2CCC(Cc3ccccc3)CC2)cc1`: the inhibition was -3.11% (inactive).
`CN1CCN(C(=O)Cn2c(C(F)(F)F)nc3ccccc32)CC1`: the inhibition is 0.08% (inactive).
In the case of `O=Cc1cn(-c2ccccc2)nc1-c1ccccn1`, the inhibition was 0.89% (inactive).
For `CN(C(=O)Nc1ccc(Cl)cc1)n1cnc2ccccc2c1=O` the value was -2.44% (inactive).
`COc1ccc(S(=O)(=O)NNC(=O)Nc2ccc(C)cc2)c(OC)c1`: the inhibition is 0.5% (inactive).
For `COc1ccc(NC(=O)CSc2nncc(=O)n2N)cc1OC` the value was 2.92% (inactive); for `CN(CC(=O)Nc1ccccc1Cl)C(=O)COc1cccc2c1OC(C)(C)C2`, 1.31% (inactive).
For `CC(C(=O)c1ccc(-c2ccccc2)cc1)[n+]1cccc(Br)c1` (stereo not given) the value was 0.21% (inactive).
For `COc1cc(/C=C2/SC(=S)N(Cc3ccccc3)C2=O)cc(OC)c1O` the value was 10.8% (active); for `COc1ccc(S(=O)(=O)N2CCN(C(=O)c3cc(C)oc3C)CC2)cc1`, 0.44% (inactive).
For `CCOC(=O)Nc1ccc2c(c1)N(C(=O)CN1CCN3CCCC3C1)c1ccccc1CC2` (stereo not given), the inhibition was 10.7% (active).
As for `O=C(O)C1CCC(CNS(=O)(=O)c2ccc(Br)cc2)CC1` (stereo not given), the inhibition was -2.97% (inactive).
For `Cc1nc(NC(CC(C)C)C(=O)O)c2nc(C)oc2n1` (stereo not given) the value was 11.7% (active); for `N#Cc1ccc(CN2CCN(CC(=O)Nc3ccccc3C(=O)NC3CC3)CC2)cc1`, -0.41% (inactive); for `COc1ccc(N(CC(=O)NC2CCCC2)C(=O)CS(=O)CC(=O)Nc2ccc3c(c2)OCO3)cc1` (stereo not given), 0.8% (inactive).
The same measure for `CCOC(=O)c1cnc(COc2ccccc2Cl)[nH]c1=O`: -1.14% (inactive); for `COC(=O)C1(C)CC1(c1ccccc1)c1ccccc1` (stereo not given): 3.86% (inactive); for `Cc1cc(Cl)ccc1OCCCC(=O)NCc1ccccn1`: 1.77% (inactive).
As for `O=C(O)c1ccc(-n2cccc2)cc1O`, the inhibition is 1.23% (inactive).
The same measure for `COc1ccc(-c2cc(=O)oc3cc(OC(C)C(=O)Nc4ccc(CN5CCOCC5)cc4)ccc23)cc1` (stereo not given): 4.28% (inactive); for `COc1ccc(CNC(=O)C2(CC3CC(c4ccccc4)=NO3)CCN(C(=O)c3cccc(O)c3)CC2)cc1` (stereo not given): 0.71% (inactive); for `CCc1c(O)nc(SCC(=O)Nc2ccccc2)n(C(C)CC)c1=O` (stereo not given): 4.45% (inactive).
In the case of `O=C(O)c1cc(S(=O)(=O)Nc2ccc3cn[nH]c3c2)ccc1Br`, the inhibition was 4.94% (inactive).
As to `COc1cc(C(F)(F)F)c(C(=O)N(C)c2ccc(Cl)cc2)cn1`, the inhibition was 11.3% (active).
With `COc1ccccc1NS(=O)(=O)c1ccc(C)c(C(=O)NCC(c2ccco2)N(C)C)c1` (stereo not given), the inhibition was -1.06% (inactive).
For `COc1ccc(-n2nnnc2SCc2nc(N)nc(N3CCOCC3)n2)cc1` the value was 0.58% (inactive); for `CSCC[C@H](NC(=O)N1CCn2c1nc1ccccc12)C(=O)NCc1ccc2c(c1)OCO2`, -0.3% (inactive); for `CC(C)OC(=O)c1sc2nc3c(cc2c1N)C(=O)CCC3`, -4.25% (inactive).
The same measure for `C[C@@]12C(=O)N(c3cccc(Br)c3)C(=O)N1[C@H](c1ccc(Cl)cc1)[C@@H]1C(=O)N(C3CCCCC3)C(=O)[C@@H]12`: 9.7% (active); for `Cc1nc(CNS(=O)(=O)c2cc([N+](=O)[O-])ccc2C)cs1`: -0.47% (inactive); for `Cc1ccc(S(=O)(=O)N(c2cccc(C)c2)C2CCS(=O)(=O)C2)cc1` (stereo not given): 0.29% (inactive).
For `CN(c1ccccc1)S(=O)(=O)c1ccc(NC(=O)COc2ccccc2)cc1` the value was 10.2% (active); for `O=C(CSc1ncnc2sccc12)N1CCN(C(=O)c2cccs2)CC1`, 0.16% (inactive); for `CCC(C(=O)Nc1ncccn1)(C(F)(F)F)C(F)(F)F`, -2.46% (inactive).
As to `O=C(C1=C[C@H](C2CC2)C[C@H](OCc2ccc(CO)cc2)O1)N1CCN(Cc2ccccc2)CC1`, the inhibition is 1.72% (inactive).
For the molecule `CCN1C(=O)[C@H]2[C@@H](c3ccc(SC4CCCCC4)c(OC)c3)N[C@@](Cc3ccccc3)(C(=O)OC)[C@H]2C1=O`, the inhibition is 2.69% (inactive).
For `CC1(C)O[C@@H]2[C@H](O1)[C@@H](COS(=O)(=O)O)O[C@H]2n1cnc2c(=O)[nH]cnc21` the value was 0.9% (inactive).
The same measure for `Cn1cnnc1Sc1ccc(S(C)(=O)=O)cc1[N+](=O)[O-]`: -0.46% (inactive); for `COc1cccc(OC)c1CN(C)C(=O)c1cnccc1C(F)(F)F`: 0.42% (inactive); for `Nc1nc(Sc2ncccc2[N+](=O)[O-])n[nH]1`: 1.94% (inactive).
Consider `O=C(NCc1cccc(Cl)c1)C1=CC=CN2CCS(=O)(=O)N=C12`, for which the inhibition was 0.61% (inactive).
As for `CC(=O)N1CCOc2ccc(S(=O)(=O)N3CCC(C(=O)Nc4ccccc4F)CC3)cc21`, the inhibition was -2.25% (inactive).
The same measure for `CC1(C)CC(=O)C=C(NCCCN2CCCC2=O)C1`: -3.07% (inactive).
The same measure for `NNC(=O)c1oc2nc(-c3ccccc3)cc(-c3ccco3)c2c1N`: -0.37% (inactive).
In the case of `Cc1ccc(CCN2CC(C(=O)O)CC2=O)cc1` (stereo not given), the inhibition is 5.13% (inactive).
The same measure for `Cc1c(C)c2c(OCC(=O)N[C@@H](C(=O)O)c3ccccc3)cc3c(c2oc1=O)CCC(C)(C)O3`: 2.43% (inactive); for `O=C1[C@H]2[C@@H](c3ccc(F)cc3)N3C(=O)N(c4ccc(C(F)(F)F)cc4)C(=O)[C@@]3(Cc3ccccc3)[C@H]2C(=O)N1C1CCCCC1`: 5.23% (inactive).
As to `CN(c1ccc(OCC(=O)O)cc1)S(=O)(=O)c1ccc2ccccc2c1`, the inhibition is 1% (inactive).
For `Cc1cccc(N(C(=O)c2csnn2)C(C(=O)NCc2ccccc2)c2ccncc2)c1` (stereo not given) the value was 1.82% (inactive).
In the case of `Cc1cc(N2CCCC2=O)cc(C)c1S(N)(=O)=O`, the inhibition was 0.58% (inactive).
For `CCCCCC1CCC(c2nnc(SCC(C)=O)o2)CC1` (stereo not given) the value was 2.41% (inactive).
For the molecule `CCOC(=O)N1CCN(Cc2oc(CO)cc(=O)c2O)CC1`, the inhibition is 3.28% (inactive).
The same measure for `Cn1c(Cc2cccc3ccccc23)nnc1SCC(=O)N1CCN(c2cccc(Cl)c2)CC1`: 3.02% (inactive); for `COc1ccc(NC(=O)CNC(=O)Cc2ccccc2)cc1OC`: -2.46% (inactive); for `Cc1ccc(C2=NN(C(=O)COc3ncnc4ccccc34)C(c3ccco3)C2)cc1` (stereo not given): -1.05% (inactive).
The same measure for `CN(C)c1ccc(C(CC(=O)O)C(=O)O)cc1` (stereo not given): 0.86% (inactive); for `COC(=O)c1cc(NC(=O)C2C3C=CC(C3)C2C(=O)O)cc(C(=O)OC)c1` (stereo not given): 1.39% (inactive); for `CCn1nnc(NC(=O)c2cc(Cl)c(OC)c(Cl)c2)n1`: 0.92% (inactive).
The same measure for `Cc1ccc(Cl)cc1NC(=O)CN1CCN(S(=O)(=O)N2CCOCC2)CC1`: 0.83% (inactive).
Turning to `CN1CCN(CCCNC(=O)c2ccc(/C=C3\Oc4ccccc4N(Cc4ccc(Cl)cc4)C3=O)cc2)CC1`, the inhibition is 4.83% (inactive).
The same measure for `O=C(CN(CC1CCCO1)C(=O)CNS(=O)(=O)c1ccc(Cl)cc1)NCc1ccccc1` (stereo not given): -1.95% (inactive); for `COc1ccc(NC(=S)SC)cc1OC`: 3.15% (inactive); for `CC(C)COC(=O)c1ccc(NC(=O)C2C3C=CC(C3)C2C(=O)O)cc1` (stereo not given): 1.86% (inactive).
For `COCCN1C=C2C(=O)C(C)(OC(=O)C3CCCC3)C(=O)C=C2C=C1c1ccsc1` (stereo not given) the value was 11.1% (active).
The same measure for `CCNC(=O)c1sccc1-n1cccc1`: 0.46% (inactive).
Consider `Cc1nnc(SCc2nc3ccccc3nc2C)s1`, for which the inhibition is 12.1% (active).
Take `COc1ccc(C(=O)NCc2ccc(C)cc2)cc1S(=O)(=O)N1CCCC1`: the inhibition was -1.31% (inactive).
The same measure for `COc1ccc(OC)c(C(=O)c2ccc(C(=O)O)cc2)c1`: 10.3% (active); for `Cn1c(N)c(C(=O)COC(=O)COc2ccc(Cl)cc2)c(=O)n(C)c1=O`: 1% (inactive).
For `Cc1cccn2cc(-c3cccc(S(=O)(=O)N4CCCCC4)c3)nc12` the value was 0.22% (inactive).
With `CC(C)OC(=O)c1c(NC(=O)c2ccco2)sc2c1CCCC2`, the inhibition is 1.48% (inactive).
For `COc1cccc(NC(=S)C(C#N)=C2N(C)c3ccccc3N2C)c1`, the inhibition was 3.32% (inactive).
`CCCCn1c(N)c(N(CCC(C)C)C(=O)COC(=O)c2cccnc2OCC)c(=O)[nH]c1=O`: the inhibition is 0.18% (inactive).
For `CC(NC(=O)c1cc2cc(Cl)ccc2oc1=N)c1ccccc1` (stereo not given), the inhibition is 2.37% (inactive).
For `COc1ccc(/C=C2\SC(=S)N(CCC(=O)Nc3cccc(C(=O)O)c3)C2=O)cc1OC` the value was 0.86% (inactive); for `CC(C)(C)N1C(=O)[C@H]2[C@@H](c3ccc(Br)cc3)N3C(=O)N(c4cccc(Cl)c4)C(=O)[C@@]3(C)[C@H]2C1=O`, 5.22% (inactive).
